The record followed here is PubChem BioAssay.

The nature of test [1]: growth inhibition of DIPG glioma cells, dose response, cell-based, SU-DIPG-XVII, MIPE5.0, CellTiter-Glo, qHTS (AID 1347060; cut-off not given, nearly all actives have AC50 up to about 26 µM;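 for AC50: cells exposed to compound for 48 hours before viability readout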). As to conditions: SU-DIPG-XVII viability, CellTiter-Glo ATP luminescence. Background: Cellular ATP, detected with luciferase, serves as a proxy for viable cell number.
Test [2] is described as follows: growth inhibition of DIPG glioma cells, dose response, cell-based, SU-DIPG-XIII, MIPE5.0, CellTiter-Glo, qHTS (AID 1347064; cut-off not given, nearly all actives have AC50 up to about 23 µM;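 for AC50: cells exposed to compound for 48 hours before the viability read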). The settings on record: SU-DIPG-XIII viability, CellTiter-Glo ATP luminescence.
Test [3] in a line: viability loss in pontine glioma line – cell-based, SU-DIPG-XXV, MIPE5.0, CellTiter-Glo, qHTS, dose response (AID 1347065; cut-off not given, nearly all actives have AC50 up to about 26 µM;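 note: cells exposed to compound for 48 hours before ATP readout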). As to conditions: CellTiter-Glo ATP luminescence.
A short description of test [4]: SU-DIPG-VI glioma cell viability, MIPE4.0 library, CellTiter-Glo luminescence, qHTS (AID 1347066; cut-off not given, nearly all actives have AC50 up to about 30 µM;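 note: cells exposed to compound for 48 hours before readout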). The settings on record: CellTiter-Glo ATP luminescence.
Test [5] can be described thus: JHH-DIPG-1 glioma cell viability, MIPE5.0 library, CellTiter-Glo luminescence, qHTS (AID 1347067; cut-off not given, nearly all actives have AC50 up to about 26 µM;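 note: cells exposed to compound for 48 hours before readout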). As to conditions: JHH-DIPG-1 glioma viability, CellTiter-Glo ATP luminescence.
A short description of test [6]: SU-DIPG-XXV glioma cell viability, MIPE5.0 library, qHTS (AID 1347068; cut-off not given, nearly all actives have IC50 up to about 30 µM;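 for IC50: cells exposed to compound for 48 hours before viability readout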). A general note: Quantitative high-throughput screening tests each substance at several concentrations.
Test [7] can be described thus: sensitizers of A549 cells to miR-34 induction, primary screen, imaging, A549 dox-inducible miR-34, nuclei and caspase counts (AID 1347080;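 active = compounds whose cell count with miR-34 switched on is under 0.7 times the count with it off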). The settings on record: A549 miR-34 inducible, Hoechst nuclei count, 48 h.
A short description of test [8]: modifiers of HSF1 nuclear foci, imaging, Selleck Cancer Library (AID 1347162; in the data active = plate-normalised HSF1 focus index below about 0.46). The settings on record: human cells, at 10 µM; SSMD: measured here: HSF1 foci SSMD mean; cell count: measured here: cell number; plate-normalised HSF1 focus index: stronger effect = lower value.
Test [9] can be described thus: survival rescue of mitochondrial mutant cells in low glucose, primary screen, MELAS cybrids, Rieske KO mouse fibroblasts, CellTiter-Glo (AID 1508586;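 active = mean z-score across replicates of 1.96 or higher in either the MELAS or the Rieske mutant cell line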;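 note: z relative to plate mean and SD of compound and empty wells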).
Test [10] can be described thus: ovarian cancer cell viability with rucaparib, profiling panel, oncology-focused library, rucaparib conditional (AID 1508598). As to conditions: patient-derived ovarian cancer cells, CellTiter-Glo viability, 144 h, stronger effect = lower value.

Inconclusive results are not listed. Calls of active or inactive are those of the source.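 Rule for the calls, unless noted: active = normalized viability below 100% at a tested concentration; inactive = the rest.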

By AC50 is commonly meant the concentration giving half of the maximal activity seen. Usually IC50 stands for the concentration at which inhibition is half-maximal. What is called viability is a read-out of living cells in per cent, often relative to untreated cells.

Take `Cc1cc(O)c(-c2ccc([C@@H](C)CN)cc2)c2c1[nH]c(=O)c1sccc12`: the AC50 is 0.118 µM (active) in [1], 0.148 µM (active) in test [2] and 0.148 µM (active) in [3].
Regarding `CN1CCN(c2cccc(Nc3nc4c(-c5ccc(S(C)(=O)=O)cc5)cccn4n3)c2)CC1`, the AC50 is 16.6 µM (active) in [1]; 16.6 µM (active) in [2]; 11.8 µM (active) in test [3]; 23.5 µM (active) in [4]; 20.9 µM (active) in test [5]. In test [6], the concentration for half-maximal inhibition (IC50) is 11.8 µM (active). For the same molecule, the fold change in test [7] (stronger effect = lower value, cell number ratio, induced over uninduced) is 0.892 (inactive); in test [7] (measured here: relative caspase fold change +Dox/-Dox) it was 0.496. Also, the cell count in test [7] (measured here: total cells with miR-34 induction, stronger effect = lower value) was 5770; in test [7] (measured here: total cells without miR-34 induction), 6470; in test [8], 6270. The SSMD in test [8] is -2.58. The plate-normalised HSF1 focus index in test [8] was 0.914 (inactive). In addition, the z-score in [9] (MELAS cybrid survival, CellTiter-Glo 48 h, stronger effect = higher value) was -0.221 (inactive); in test [9] (Rieske KO mouse fibroblast survival, CellTiter-Glo 72 h), 0.00545. Also, the viability in test [10] (at 0.000305 µM, OCI-C5x cells, with rucaparib 10 µM, 100% = cells with rucaparib alone) is 113% (inactive); in test [10] (at 0.000305 µM, OCI-C5x cells, without rucaparib) it was 104% (inactive); in test [10] (at 0.000305 µM, OCI-P5x cells, with rucaparib 20 µM, 100% = cells with rucaparib alone) it was 101% (inactive); in test [10] (at 0.000305 µM, OCI-P5x cells, without rucaparib), 90.7% (active); in test [10] (at 0.00122 µM, OCI-C5x cells, with rucaparib 10 µM, 100% = cells with rucaparib alone), 115% (inactive); in test [10] (at 0.00122 µM, OCI-C5x cells, without rucaparib), 112% (inactive). In addition, the viability in test [10] (at 0.00122 µM, OCI-P5x cells, with rucaparib 20 µM, 100% = cells with rucaparib alone) was 109% (inactive); in test [10] (at 0.00122 µM, OCI-P5x cells, without rucaparib), 96.6% (active); in test [10] (at 0.00488 µM, OCI-C5x cells, with rucaparib 10 µM, 100% = cells with rucaparib alone) it was 114% (inactive); in test [10] (at 0.00488 µM, OCI-C5x cells, without rucaparib), 123% (inactive); in test [10] (at 0.00488 µM, OCI-P5x cells, with rucaparib 20 µM, 100% = cells with rucaparib alone), 107% (inactive); in test [10] (at 0.00488 µM, OCI-P5x cells, without rucaparib), 104% (inactive). The viability in [10] (at 0.0195 µM, OCI-C5x cells, with rucaparib 10 µM, 100% = cells with rucaparib alone) was 115% (inactive); in test [10] (at 0.0195 µM, OCI-C5x cells, without rucaparib), 125% (inactive); in test [10] (at 0.0195 µM, OCI-P5x cells, with rucaparib 20 µM, 100% = cells with rucaparib alone) it was 117% (inactive); in test [10] (at 0.0195 µM, OCI-P5x cells, without rucaparib), 107% (inactive); in test [10] (at 0.0781 µM, OCI-C5x cells, with rucaparib 10 µM, 100% = cells with rucaparib alone), 114% (inactive); in test [10] (at 0.0781 µM, OCI-C5x cells, without rucaparib) it was 129% (inactive). In addition, the viability in test [10] (at 0.0781 µM, OCI-P5x cells, with rucaparib 20 µM, 100% = cells with rucaparib alone) is 112% (inactive); in test [10] (at 0.0781 µM, OCI-P5x cells, without rucaparib) it was 99.2% (active); in [10] (at 0.313 µM, OCI-C5x cells, with rucaparib 10 µM, 100% = cells with rucaparib alone), 113% (inactive); in test [10] (at 0.313 µM, OCI-C5x cells, without rucaparib) it was 128% (inactive); in test [10] (at 0.313 µM, OCI-P5x cells, with rucaparib 20 µM, 100% = cells with rucaparib alone), 115% (inactive); in test [10] (at 0.313 µM, OCI-P5x cells, without rucaparib), 111% (inactive). For the same molecule, the viability was 115% (inactive) in test [10] (at 1.25 µM, OCI-C5x cells, with rucaparib 10 µM, 100% = cells with rucaparib alone); 138% (inactive) in [10] (at 1.25 µM, OCI-C5x cells, without rucaparib); 112% (inactive) in test [10] (at 1.25 µM, OCI-P5x cells, with rucaparib 20 µM, 100% = cells with rucaparib alone); 111% (inactive) in [10] (at 1.25 µM, OCI-P5x cells, without rucaparib); 110% (inactive) in test [10] (at 5 µM, OCI-C5x cells, with rucaparib 10 µM, 100% = cells with rucaparib alone); 206% (inactive) in test [10] (at 5 µM, OCI-C5x cells, without rucaparib). The viability in test [10] (at 5 µM, OCI-P5x cells, with rucaparib 20 µM, 100% = cells with rucaparib alone) was 45% (active); in test [10] (at 5 µM, OCI-P5x cells, without rucaparib), 77.6% (active).
Consider `O=C(C[C@@H]1C/C=C\CCC(=O)O[C@H](c2ccccc2)CNC1=O)NCc1ccc(Cl)cc1`, for which the molecule was classed as inactive in test [1], in test [2], in [3], in test [4], in [5] and in test [6].
Regarding `Cn1nccc1Nc1nccc(-c2ccn([C@H](CO)c3ccc(Cl)c(F)c3)c(=O)c2)n1`, the half-maximal activity concentration (AC50) in test [1] is 18.6 µM (active); in [2] it was 10.5 µM (active); in [3], 18.6 µM (active); in [5] it was 1.48 µM (active).
Consider `Nc1ccc(/C=C/C(=O)NCc2cc3cc(-c4ccc(C(=O)N5CCC(F)(F)CC5)cc4)cc(-c4ccc(F)cc4)c3o2)cn1`, for which the concentration at half-maximal activity (AC50) is 0.105 µM (active) in test [1], 0.372 µM (active) in [2], 0.742 µM (active) in [3] and 0.525 µM (active) in [5].
Turning to `Cc1cc(-c2cc(OC(=O)c3ccccc3)ccc2Cl)cc2nnc(Nc3ccc(OCCN4CCCC4)cc3)nc12`, the AC50 in test [1] was 5.12 µM (active); in test [2], 7.23 µM (active); in test [3] it was 5.12 µM (active); in test [5], 5.12 µM (active).
Regarding `c1ccc(-c2cc(CCC3CCNCC3)c3ccccc3n2)cc1`, the AC50 in test [1], in test [2] and in test [3] was 23.5 µM (active) throughout.
